# Screening data deposited in PubChem by National Center for Advancing Translational Sciences (NCATS).
# Most compounds without a hit are left out; they make up all but 11% or so of the library.
# HEK cytotox: Cytotoxic Profiling in HEK 293 Cell Line of Diverse Libraries Using Quantitative High-Throughput Screening. HEK 293 viability, ATP luminescence (CellTiter-Glo), 48-72 h. Potency, µM (titrated, usually from 115 µM), for inactives: at the top dose activity change, negative = cytotoxicity, hits mostly inhibitors. 6.6% of 94,000 active; also: nearly all actives have a fitted effect of over 60% in size
#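 ATP-coupled CellTiter-Glo luminescence served as viability read-out, recorded 10 min after reagent addition at room temperature. HEK 293 cells, 250 cells/well, had been incubated with pintool-transferred compound for 48 or 72 hr at 37 degree Celsius.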
# 3T3 cytotox: Cytotoxic Profiling in NIH 3T3 Cell Line of Diverse Libraries Using Quantitative High-Throughput Screening; NIH 3T3 viability, CellTiter-Glo ATP luminescence, 48-72 h; Potency, µM (highest dose often 96.7 µM), without a hit: at the highest dose activity change, negative = cytotoxicity, actives largely listed as inhibitors; 4.3% of 94,000 active; also: nearly all actives have a fitted effect of over 55% in size
#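 Luminescent ATP readout (CellTiter-Glo, 10 min RT) after 48 or 72 hr compound exposure of NIH 3T3 cells seeded at 400 cells/well in 1536-well format; quantitative HTS.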
# hNpr1 antagonist: Natriuretic polypeptide receptor (hNpr1) antagonism - Primary qHTS; 1.6% of 76,000 active; Potency, µM (top dose mostly 46.3 µM), without a hit: top-dose activity change, negative = inhibition, most hits filed as inhibitors; Atrial natriuretic peptide receptor 1 (Homo sapiens), P16066; AID 1347048, 2019; HEK293 hNpr1 GloSensor cGMP, ANP-stimulated luminescence; calls by dose curve; also: nearly all actives have a fitted effect of over 60% in size
#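 Compound pre-incubated 30 min at room temperature on GloSensor-loaded HEK293 cells stably carrying hNpr1 and the pGS-40F cGMP biosensor. Stimulation uses hNppA at 0.1 nM final; luminescence is taken at baseline and 20 min post-agonist.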
# Luciferase inh: Firefly luciferase inhibition profiling of diverse chemical library using quantitative high-throughput screening; Luciferin 4-monooxygenase (Photinus pyralis), P08659; purified P. pyralis luciferase, luminescence, biochemical; Potency, µM (titrated, usually from 115 µM), hits mostly inhibitors; 2.5% of 76,000 active; AID 1347043, 2019; also: nearly all actives have a fitted effect of over 65% in size
# Target sequence (P08659 whole entry, looked up): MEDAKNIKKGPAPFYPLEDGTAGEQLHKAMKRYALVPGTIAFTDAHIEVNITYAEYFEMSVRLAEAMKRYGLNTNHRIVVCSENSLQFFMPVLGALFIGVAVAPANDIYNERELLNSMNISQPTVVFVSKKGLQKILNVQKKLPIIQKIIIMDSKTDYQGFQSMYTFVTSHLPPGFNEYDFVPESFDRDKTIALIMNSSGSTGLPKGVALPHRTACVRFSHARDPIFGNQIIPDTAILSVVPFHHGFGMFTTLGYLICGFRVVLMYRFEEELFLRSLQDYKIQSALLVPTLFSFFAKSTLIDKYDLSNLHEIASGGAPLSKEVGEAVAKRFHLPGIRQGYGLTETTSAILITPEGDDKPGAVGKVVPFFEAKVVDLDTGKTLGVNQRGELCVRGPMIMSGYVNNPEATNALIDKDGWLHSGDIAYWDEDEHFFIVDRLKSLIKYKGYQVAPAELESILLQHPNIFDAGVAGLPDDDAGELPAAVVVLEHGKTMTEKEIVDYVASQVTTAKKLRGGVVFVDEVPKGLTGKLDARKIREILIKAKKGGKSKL
#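 Luminescence read by CCD imaging after purified firefly luciferase (10nM final) was added to substrate buffer holding 10uM D-luciferin and 10uM ATP, pH 7.5, pre-dosed with compound.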
# * hit, by the source's call; i = inactive; ? = inconclusive; . = no result shown; [ ] = remark or other dose. Unless noted, calls follow the shape of the dose curve; as a rule, active = well fitted curve in the direction sought with a large enough effect; inconclusive = small, poorly fitted or top-dose-only effect, or another doubt; inactive = no such curve, though single readings can be large; an effect the other way counts as inactive or inconclusive. % is scaled to controls: 0 for no effect and ±100 for the full control effect; potency is read from the fitted curve at half-maximal effect.
SMILES,HEK cytotox,3T3 cytotox,hNpr1 antagonist,Luciferase inh
O=C1NC2(CCN(Cc3ccccn3)C2)Oc2ccccc21 (centres undefined),?,-23%[138 µM],0%[70.6 µM],i
C#C[C@H]1CN2CC[C@H]1C[C@@H]2COC(=O)Nc1ccc(OC(F)(F)F)cc1,?,40µM*,?,i
CCC(CC)c1cc([C@H]2CN3CC[C@H]2C[C@@H]3COC(=O)Nc2ccc(C(C)(C)C)cc2)nc(-c2ccncc2)n1,7.1µM*,5µM*,-24%,?
COc1ccc(CC(=O)N2CC3(CCN(C)CC3)c3cc(OC)c(OCc4ccccc4)cc32)cc1,32µM*,?,6%,i
CCOC(=O)[C@@H]1[C@H]2c3ccccc3N(CCOC)C(=O)[C@H]2N(C(=O)C2CCC2)[C@@H]1c1ccccc1,50µM*,?,.,.
FC(F)(F)CN1C2CCC1CN(c1nnc(Cl)c3ccccc13)C2,79µM*,?,.,.
CC(C)CN1Cc2ccccc2-n2ccnc2C12CCN(C(=O)c1cccs1)CC2,45µM*,?,-19%,i
COc1ccc(CNC[C@H]2C[C@@H]3CCN2C[C@@H]3c2cc(-c3cccs3)nn2C)cc1,45µM*,?,1%[70.6 µM],i
COc1ccc(NC(=O)N2[C@H]3CC[C@@H]2c2cnc(C)nc2C3)c(C)c1,i,-5%,2%,i
COc1cc2c(cc1OCC1CC1)NC(=O)C21CCN(C(=O)c2cccc(O)c2)CC1,?,-22%[138 µM],4%[70.6 µM],i
O=C(c1ccc(F)cc1)N1C[C@@H]2C[C@H](C1)c1c(-c3cc4ccccc4s3)ccc(=O)n1C2,-5%,-18%,0%,i
COc1cc2c(cc1CCc1ccccc1)N(C(=O)Cc1ccc3c(c1)OCO3)CC21CCN(C(C)=O)CC1,-24%,?,-17%,i
Cc1ccc(C(=O)NC[C@H]2C[C@@H]3CCN2C[C@@H]3c2cc(-c3ccc(F)cc3)nn2C)cc1,25µM*,25µM*,-27%[70.6 µM],i
Cc1ccc(C(=O)N2CCC3(CC2)c2nccn2-c2ccccc2CN3C)c(C)c1,-24%,-6%,?,i
O=C1NC2(CCN(Cc3ccncc3)C2)Oc2ccccc21 (centres undefined),-13%[172 µM],-19%[138 µM],0%[70.6 µM],i
CN1CCN(C(=O)Cc2c[nH]c3ncc(-c4ccccc4F)cc23)CC1,-9%[172 µM],?,3%[70.6 µM],?
N#Cc1cccc(-c2ccc(=O)n3c2[C@@H]2C[C@@H](CN(C(=O)Nc4ccccc4)C2)C3)c1,i,-2%[174 µM],-1%[70.6 µM],?
COc1cc2c(cc1OCc1ccccc1)NC(=O)C21CCN(Cc2cccc(O)c2)CC1,35µM*,22µM*,1%,?
CC[C@H]1CN2CC[C@H]1C[C@@H]2COC(=O)Nc1cc(OC)cc(OC)c1,100µM*,?,3%[70.6 µM],i
COc1cc2c(cc1OCc1ccncc1)NC(=O)C21CCN(Cc2cccc(O)c2)CC1,?,?,-20%,i
CCOC(=O)[C@@H]1[C@H]2c3ccccc3N(C)C(=O)[C@H]2N(C(=O)c2cccs2)[C@@H]1c1ccccc1,79µM*,?,.,.
COc1ccc(-c2cn(C[C@H]3C[C@@H]4CCN3C[C@@H]4C(=O)NC3CC3)nn2)cc1,i,-3%[174 µM],-8%[70.6 µM],i
CC(C)CN1Cc2ccccc2-n2ccnc2C12CCN(C(=O)c1ccn[nH]1)CC2,40µM*,-26%,-15%,i
CC[C@H]1CN2CC[C@H]1C[C@@H]2CNC(=O)c1cccc(F)c1,?,-23%[230 µM],4%[70.6 µM],i
COc1ccccc1CNC(=O)[C@H]1CN2CC[C@H]1C[C@@H]2Cn1cc(-c2ccccc2)nn1,-1%[172 µM],-23%[174 µM],1%[70.6 µM],i
Cc1nc(-c2ccc(F)cc2)cc([C@H]2CN3CC[C@H]2C[C@@H]3CNS(=O)(=O)Cc2ccccc2)n1,35µM*,79µM*,4%,i
COc1ccc(-c2cc([C@H]3CN4CC[C@H]3C[C@@H]4CNC(=O)c3ccc(C(C)(C)C)cc3)n(C)n2)cc1OC,20µM*,?,1%,i
COc1ccc(C(=O)NC[C@H]2C[C@@H]3CCN2C[C@@H]3c2cc(-c3ccc(F)cc3)nn2C)cc1,?,?,0%,i
